# Assay results as given in PubChem BioAssay AID602139 (NMMLSC, 2011).
# Several values for one entry are separate records, joined by “and”; a condition that tells them apart may be missing. Identical values can stand only once. The list shows a part of the results. Unmarked numbers belong to inactive results. Activity calls are given as the source filed them. Rule as the data show it: active = inhibition above about 32%; inactive = the rest.
# System: Botulinum neurotoxin type A light chain protease (Clostridium botulinum A str. ATCC 3502)
# Assay: BoNT/A light chain protease inhibitors, confirmation, biochemical, flow cytometry, cherry pick 1 (AID 602139)
# Settings: multiplex microsphere protease assay, at 10 µM, hits give high values
row,SMILES,inhibition
1,COCc1cc(=O)[nH]c(SC)n1,0.2%
2,CC1CCc2c(sc3nc4n(c(=O)c23)CCS4)C1 (stereo unspecified),0.4%
3,CCOc1ccc(NC(=O)CC(Cc2ccc(Cl)cc2)C(=O)O)cc1 (stereo unspecified),-0.4%
4,CCN1CCN(C(C(=O)NC2CCCC2)c2cc3c(cc2[N+](=O)[O-])OCO3)CC1 (stereo unspecified),-0.8%
5,COCCn1nnnc1C(c1cc2ccc(OC)cc2[nH]c1=O)N1CCc2ccccc2C1 (stereo unspecified),1.1%
6,Cc1onc(-c2ccccc2Cl)c1C(=O)NCCn1ccc2ccccc21,2.7%
7,COc1ccccc1CNC(=O)C1Cc2ccccc2C(=O)O1 (stereo unspecified),-0.4%
8,Cc1ccc(C(=O)COc2cccc(NC(=O)c3ccco3)c2)cc1,-0.4%
9,O=C(Nc1nnc(CCc2ccccc2)s1)C1CCCO1 (stereo unspecified),-0.5%
10,CC1CCN(C(=O)c2ccc(S(=O)(=O)Cc3cc(F)ccc3F)c([N+](=O)[O-])c2)CC1,0.4%
11,O=C(CN1CCCCCC1)Nc1c(Cl)cc(Cl)cc1Cl,0%
12,CC(=O)c1cccc(NC(=O)N2CCCC2C(=O)NCCc2ccccc2)c1 (stereo unspecified),1.9%
13,O=S(=O)(NC1CCCCC1N1CCC(O)CC1)c1ccc(Cl)cc1 (stereo unspecified),-1%
14,COc1ccccc1-n1c(-c2cc(-c3ccco3)[nH]n2)n[nH]c1=S,1.5%
15,CCOCCn1c(-c2ccccc2)nc2ccccc21,-0.1%
16,CCOc1nnc(C)c2c(C)n(-c3cccc(Cl)c3)nc12,-6.5%
17,CC(=O)Nc1ccc(Oc2ccc3c(c2)C(=O)NC3=O)cc1,0.3%
18,COc1ccc(C2CC(c3cccs3)=NN2c2nc(C)c(C(C)=O)s2)cc1OC (stereo unspecified),33.8% (active) and 32.3% (active)
19,CC(C)Cc1nnc(NC(=O)CCC(=O)Nc2ccc3cn[nH]c3c2)s1,-0.8%
20,COC(=O)CN(c1nc(C)c(Cl)c(OC)n1)S(=O)(=O)c1ccc(C)cc1,1.8%
21,CCCSc1nc2sc3c(c2c(=O)n1-c1ccc(OC)cc1)CCN(C)C3,1.8%
